In the supplement of paper PMC11732987, “Enantioselective OTUD7B fragment discovery through chemoproteomics screening and high-throughput optimisation” (Communications Chemistry, 2025):

Key:
Assay in all cases: log2 ratio of Biotin-Ahx-Ub-VS probe labelling (fragment/DMSO); higher = less target engagement (more negative = stronger competition), active = hit call of the paper (q ≤ 0.05, log2 ratio ≤ -1)
Conditions in all cases: compound concentration: 200 uM; treatment time: 3 h
USP34 = USP34 (UniProt Q70CQ2)
Sequence of USP34 (Q70CQ2 whole entry, the tested form may be a part): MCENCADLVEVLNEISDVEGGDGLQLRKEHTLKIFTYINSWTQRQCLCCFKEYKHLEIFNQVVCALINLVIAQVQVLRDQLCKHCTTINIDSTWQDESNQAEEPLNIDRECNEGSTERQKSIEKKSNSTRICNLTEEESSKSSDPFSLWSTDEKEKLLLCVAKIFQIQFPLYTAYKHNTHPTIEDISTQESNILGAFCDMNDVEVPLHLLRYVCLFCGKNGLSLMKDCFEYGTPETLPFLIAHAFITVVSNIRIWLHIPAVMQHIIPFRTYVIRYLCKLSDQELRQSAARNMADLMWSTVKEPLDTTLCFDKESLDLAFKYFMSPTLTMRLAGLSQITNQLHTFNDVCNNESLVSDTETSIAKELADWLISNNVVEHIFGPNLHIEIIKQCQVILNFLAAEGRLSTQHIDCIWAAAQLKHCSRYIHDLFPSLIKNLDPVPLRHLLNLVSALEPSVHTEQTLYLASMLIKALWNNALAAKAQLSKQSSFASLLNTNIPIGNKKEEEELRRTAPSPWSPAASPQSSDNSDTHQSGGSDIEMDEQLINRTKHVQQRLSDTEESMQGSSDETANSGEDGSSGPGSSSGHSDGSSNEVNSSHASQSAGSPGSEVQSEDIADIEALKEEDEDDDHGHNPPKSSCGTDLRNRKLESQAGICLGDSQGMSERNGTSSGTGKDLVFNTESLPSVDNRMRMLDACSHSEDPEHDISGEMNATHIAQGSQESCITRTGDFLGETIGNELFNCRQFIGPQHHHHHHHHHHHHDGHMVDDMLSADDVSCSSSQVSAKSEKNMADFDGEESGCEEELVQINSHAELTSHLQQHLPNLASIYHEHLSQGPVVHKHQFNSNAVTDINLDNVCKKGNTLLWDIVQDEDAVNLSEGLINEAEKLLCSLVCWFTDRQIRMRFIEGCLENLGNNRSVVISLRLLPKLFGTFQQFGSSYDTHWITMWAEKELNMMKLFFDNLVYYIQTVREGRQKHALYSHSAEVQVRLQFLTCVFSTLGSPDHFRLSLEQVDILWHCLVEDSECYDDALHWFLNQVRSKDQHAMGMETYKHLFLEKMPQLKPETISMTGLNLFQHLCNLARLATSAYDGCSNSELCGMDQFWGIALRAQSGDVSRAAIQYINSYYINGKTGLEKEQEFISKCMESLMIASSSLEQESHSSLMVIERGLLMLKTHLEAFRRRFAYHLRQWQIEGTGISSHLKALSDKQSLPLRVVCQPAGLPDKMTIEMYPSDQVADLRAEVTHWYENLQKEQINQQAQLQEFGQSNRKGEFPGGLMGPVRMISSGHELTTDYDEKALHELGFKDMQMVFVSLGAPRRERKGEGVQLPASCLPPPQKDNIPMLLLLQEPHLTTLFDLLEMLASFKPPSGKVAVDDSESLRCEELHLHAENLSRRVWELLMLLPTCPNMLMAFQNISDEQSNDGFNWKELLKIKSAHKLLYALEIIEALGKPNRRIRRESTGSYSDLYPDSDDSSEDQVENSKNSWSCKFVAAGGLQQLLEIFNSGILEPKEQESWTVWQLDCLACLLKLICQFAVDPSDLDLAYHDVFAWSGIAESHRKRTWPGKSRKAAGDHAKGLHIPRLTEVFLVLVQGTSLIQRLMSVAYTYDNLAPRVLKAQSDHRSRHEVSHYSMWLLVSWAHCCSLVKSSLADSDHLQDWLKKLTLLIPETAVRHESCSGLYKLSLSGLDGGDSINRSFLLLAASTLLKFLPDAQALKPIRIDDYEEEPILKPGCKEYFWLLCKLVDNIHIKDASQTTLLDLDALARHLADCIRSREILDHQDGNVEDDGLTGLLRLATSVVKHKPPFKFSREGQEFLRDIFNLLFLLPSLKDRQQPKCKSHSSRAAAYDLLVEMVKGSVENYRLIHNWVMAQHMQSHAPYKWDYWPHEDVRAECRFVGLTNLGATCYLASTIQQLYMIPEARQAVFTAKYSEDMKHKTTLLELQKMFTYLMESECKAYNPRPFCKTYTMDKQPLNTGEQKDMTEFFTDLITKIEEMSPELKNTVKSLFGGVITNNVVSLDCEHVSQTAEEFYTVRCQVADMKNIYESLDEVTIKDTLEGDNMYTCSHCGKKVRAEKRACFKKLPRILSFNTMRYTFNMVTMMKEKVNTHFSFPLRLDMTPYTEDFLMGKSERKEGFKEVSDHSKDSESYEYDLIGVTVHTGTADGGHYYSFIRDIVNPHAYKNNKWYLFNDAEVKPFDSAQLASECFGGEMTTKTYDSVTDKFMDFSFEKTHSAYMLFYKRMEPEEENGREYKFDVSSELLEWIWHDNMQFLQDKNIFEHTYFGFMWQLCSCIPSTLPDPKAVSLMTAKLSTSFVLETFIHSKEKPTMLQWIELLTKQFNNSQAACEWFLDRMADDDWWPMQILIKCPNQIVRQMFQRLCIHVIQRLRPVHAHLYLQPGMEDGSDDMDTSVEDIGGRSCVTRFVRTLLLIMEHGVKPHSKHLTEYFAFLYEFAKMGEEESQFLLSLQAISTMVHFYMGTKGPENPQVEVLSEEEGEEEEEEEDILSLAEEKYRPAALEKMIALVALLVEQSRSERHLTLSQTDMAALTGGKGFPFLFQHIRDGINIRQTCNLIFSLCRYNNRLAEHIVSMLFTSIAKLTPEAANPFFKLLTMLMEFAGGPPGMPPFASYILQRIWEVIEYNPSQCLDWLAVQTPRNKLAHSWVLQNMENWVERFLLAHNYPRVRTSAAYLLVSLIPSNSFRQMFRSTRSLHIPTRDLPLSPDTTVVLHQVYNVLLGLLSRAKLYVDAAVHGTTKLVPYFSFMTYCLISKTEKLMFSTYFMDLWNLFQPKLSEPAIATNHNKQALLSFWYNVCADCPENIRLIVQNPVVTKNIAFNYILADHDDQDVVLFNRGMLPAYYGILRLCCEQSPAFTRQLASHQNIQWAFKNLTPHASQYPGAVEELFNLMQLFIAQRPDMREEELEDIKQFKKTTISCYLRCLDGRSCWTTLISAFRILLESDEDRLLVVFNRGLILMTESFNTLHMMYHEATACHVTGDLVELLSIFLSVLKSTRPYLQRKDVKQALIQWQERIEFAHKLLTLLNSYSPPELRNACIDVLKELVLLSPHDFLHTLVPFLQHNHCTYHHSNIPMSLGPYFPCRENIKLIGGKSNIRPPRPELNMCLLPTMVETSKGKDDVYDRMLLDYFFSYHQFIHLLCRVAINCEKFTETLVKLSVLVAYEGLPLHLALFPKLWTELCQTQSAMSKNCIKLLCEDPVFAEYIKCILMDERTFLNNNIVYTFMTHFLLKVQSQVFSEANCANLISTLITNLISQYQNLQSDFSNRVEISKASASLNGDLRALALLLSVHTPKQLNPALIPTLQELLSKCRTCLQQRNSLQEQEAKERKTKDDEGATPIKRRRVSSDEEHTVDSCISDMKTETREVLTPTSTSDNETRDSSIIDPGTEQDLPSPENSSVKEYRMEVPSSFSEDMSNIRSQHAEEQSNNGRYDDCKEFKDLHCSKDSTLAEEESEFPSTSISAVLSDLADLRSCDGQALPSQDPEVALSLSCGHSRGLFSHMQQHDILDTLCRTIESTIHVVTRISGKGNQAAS
In short: (§1)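 HEK293T lysate (495 µg per sample, in Tris/CHAPS/IGEPAL buffer with protease inhibitors) was treated in triplicate with fragment at 200 µM or with DMSO for 3 h. It was then treated with Biotin-Ahx-Ub-VS (0.5 µM final) for 1 h. Labelled DUBs were NeutrAvidin-enriched, digested with LysC and trypsin, and run by diaPASEF LC-MS/MS. Spectronaut label-free quantities were global-median-normalised. Values are average log2 ratios fragment/DMSO by unpaired t-test, using proteins with ≥2 unique peptides.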

USP36 = target: T1, USP36 (UniProt Q9P275)
T1 sequence (whole entry): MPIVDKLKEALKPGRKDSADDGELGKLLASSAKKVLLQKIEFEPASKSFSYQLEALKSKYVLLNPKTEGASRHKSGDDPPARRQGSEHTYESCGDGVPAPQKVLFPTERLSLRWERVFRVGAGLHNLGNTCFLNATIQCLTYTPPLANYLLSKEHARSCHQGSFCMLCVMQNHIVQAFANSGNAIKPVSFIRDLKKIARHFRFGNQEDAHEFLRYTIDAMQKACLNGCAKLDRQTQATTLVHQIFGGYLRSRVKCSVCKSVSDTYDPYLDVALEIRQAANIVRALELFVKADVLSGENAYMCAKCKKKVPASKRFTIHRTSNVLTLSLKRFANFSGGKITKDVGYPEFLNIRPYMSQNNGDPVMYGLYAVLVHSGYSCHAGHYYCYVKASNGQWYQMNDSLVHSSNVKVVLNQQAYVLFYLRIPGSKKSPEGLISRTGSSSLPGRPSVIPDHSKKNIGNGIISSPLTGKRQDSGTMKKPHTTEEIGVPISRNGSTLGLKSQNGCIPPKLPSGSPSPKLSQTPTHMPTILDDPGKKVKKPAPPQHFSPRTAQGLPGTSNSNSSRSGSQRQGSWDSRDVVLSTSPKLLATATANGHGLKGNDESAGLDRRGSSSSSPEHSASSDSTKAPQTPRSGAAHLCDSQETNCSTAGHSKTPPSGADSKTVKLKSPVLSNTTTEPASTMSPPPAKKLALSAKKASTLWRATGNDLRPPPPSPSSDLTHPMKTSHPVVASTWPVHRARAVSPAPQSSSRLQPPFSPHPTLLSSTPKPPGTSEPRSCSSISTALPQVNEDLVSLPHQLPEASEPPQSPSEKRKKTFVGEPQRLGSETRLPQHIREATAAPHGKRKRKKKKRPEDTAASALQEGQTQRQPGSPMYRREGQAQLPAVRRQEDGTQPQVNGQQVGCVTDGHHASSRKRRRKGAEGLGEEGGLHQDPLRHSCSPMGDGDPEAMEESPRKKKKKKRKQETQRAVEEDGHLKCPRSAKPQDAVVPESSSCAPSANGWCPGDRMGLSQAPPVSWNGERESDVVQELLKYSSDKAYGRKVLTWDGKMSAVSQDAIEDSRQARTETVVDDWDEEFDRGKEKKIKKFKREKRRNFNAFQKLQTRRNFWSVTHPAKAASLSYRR
In short: as §1

USP38 = target: T2, USP38 (UniProt Q8NB14)
T2 sequence (whole entry): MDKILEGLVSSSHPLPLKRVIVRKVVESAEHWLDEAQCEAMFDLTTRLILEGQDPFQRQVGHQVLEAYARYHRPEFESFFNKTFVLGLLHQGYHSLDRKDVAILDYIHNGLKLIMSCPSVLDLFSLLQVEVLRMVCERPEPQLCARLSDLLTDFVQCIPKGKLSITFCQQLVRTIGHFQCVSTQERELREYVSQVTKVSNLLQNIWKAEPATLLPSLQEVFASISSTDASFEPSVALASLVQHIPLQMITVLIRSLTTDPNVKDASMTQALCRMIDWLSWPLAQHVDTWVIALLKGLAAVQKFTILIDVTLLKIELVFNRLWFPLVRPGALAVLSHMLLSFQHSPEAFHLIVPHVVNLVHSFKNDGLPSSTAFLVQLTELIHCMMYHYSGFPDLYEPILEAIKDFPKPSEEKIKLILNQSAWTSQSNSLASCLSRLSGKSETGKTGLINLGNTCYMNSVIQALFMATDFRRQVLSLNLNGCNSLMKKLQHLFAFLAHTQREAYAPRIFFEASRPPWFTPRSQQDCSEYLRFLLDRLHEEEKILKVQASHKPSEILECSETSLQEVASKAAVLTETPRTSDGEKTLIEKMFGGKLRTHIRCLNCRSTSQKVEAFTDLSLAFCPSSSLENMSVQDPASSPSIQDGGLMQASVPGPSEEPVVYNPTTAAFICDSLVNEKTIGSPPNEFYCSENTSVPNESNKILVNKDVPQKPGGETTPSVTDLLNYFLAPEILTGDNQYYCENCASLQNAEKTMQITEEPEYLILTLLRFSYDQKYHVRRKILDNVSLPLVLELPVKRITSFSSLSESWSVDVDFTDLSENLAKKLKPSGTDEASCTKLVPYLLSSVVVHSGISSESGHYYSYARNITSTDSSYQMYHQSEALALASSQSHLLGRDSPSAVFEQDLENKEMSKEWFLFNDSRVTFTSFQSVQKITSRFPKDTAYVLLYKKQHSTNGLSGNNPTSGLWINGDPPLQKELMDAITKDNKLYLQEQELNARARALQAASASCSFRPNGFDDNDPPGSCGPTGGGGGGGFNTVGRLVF
In short: as §1

USP39 = target: T3, USP39 (UniProt Q53GS9)
T3 sequence (whole entry): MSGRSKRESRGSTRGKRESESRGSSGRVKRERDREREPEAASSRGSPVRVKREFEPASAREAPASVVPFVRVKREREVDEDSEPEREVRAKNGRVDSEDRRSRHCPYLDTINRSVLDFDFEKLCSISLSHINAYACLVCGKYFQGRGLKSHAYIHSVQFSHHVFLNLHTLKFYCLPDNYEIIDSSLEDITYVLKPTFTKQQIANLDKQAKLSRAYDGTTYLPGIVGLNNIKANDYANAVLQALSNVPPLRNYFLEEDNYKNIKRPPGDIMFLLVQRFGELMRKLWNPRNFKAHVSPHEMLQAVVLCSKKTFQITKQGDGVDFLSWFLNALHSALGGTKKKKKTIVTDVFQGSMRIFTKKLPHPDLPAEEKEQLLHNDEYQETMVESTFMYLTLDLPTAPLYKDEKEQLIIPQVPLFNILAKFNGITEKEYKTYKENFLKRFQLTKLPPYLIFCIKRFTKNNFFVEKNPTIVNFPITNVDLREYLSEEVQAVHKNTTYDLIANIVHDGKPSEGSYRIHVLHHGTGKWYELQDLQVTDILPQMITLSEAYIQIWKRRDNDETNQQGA
In short: as §1

USP4 = target: T4, USP4 (UniProt Q13107)
T4 sequence (whole entry): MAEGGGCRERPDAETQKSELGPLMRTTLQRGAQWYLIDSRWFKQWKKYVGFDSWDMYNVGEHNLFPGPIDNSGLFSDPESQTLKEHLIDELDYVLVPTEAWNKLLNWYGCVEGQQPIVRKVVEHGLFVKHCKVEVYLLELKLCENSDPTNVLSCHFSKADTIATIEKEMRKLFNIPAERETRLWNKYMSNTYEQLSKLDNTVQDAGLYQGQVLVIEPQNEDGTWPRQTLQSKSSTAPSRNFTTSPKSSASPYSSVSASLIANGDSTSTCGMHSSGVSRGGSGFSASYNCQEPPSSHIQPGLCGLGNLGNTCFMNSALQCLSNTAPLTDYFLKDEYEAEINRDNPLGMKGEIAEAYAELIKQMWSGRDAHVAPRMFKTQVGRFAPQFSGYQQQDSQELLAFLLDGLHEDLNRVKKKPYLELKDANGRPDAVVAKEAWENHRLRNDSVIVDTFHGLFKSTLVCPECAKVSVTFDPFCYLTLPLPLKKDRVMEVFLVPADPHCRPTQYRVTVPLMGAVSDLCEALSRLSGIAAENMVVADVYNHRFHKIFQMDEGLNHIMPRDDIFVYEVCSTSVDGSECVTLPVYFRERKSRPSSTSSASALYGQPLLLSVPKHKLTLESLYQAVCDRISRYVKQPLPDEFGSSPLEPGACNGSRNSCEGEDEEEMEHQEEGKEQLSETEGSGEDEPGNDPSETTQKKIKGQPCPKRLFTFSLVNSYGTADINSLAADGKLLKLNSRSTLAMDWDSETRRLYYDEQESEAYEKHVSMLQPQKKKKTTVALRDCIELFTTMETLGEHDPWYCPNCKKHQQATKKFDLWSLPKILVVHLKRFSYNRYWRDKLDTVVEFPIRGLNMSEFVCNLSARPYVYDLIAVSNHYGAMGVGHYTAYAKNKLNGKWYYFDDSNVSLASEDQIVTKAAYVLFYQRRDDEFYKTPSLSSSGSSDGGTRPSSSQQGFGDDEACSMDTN
In short: as §1

Measured: log2 ratio of Biotin-Ahx-Ub-VS probe labelling

O=C(CCl)NC1CCS(=O)(=O)c2ccccc21 (stereo not given)
inactive: USP34 -0.0259 | USP36 -0.0862 | USP38 -0.432 | USP39 -0.117 | USP4 -0.0115
